Cruzain noTriton – cruzain (T. cruzi) inhibition without detergent; P25779; purified cruzain, Z-FR-AMC fluorescence, no detergent; Potency, µM, without a hit: max response, negative = inhibition, hits mostly inhibitors; 2.3% of 200,000 active;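 note: plate controls were enzyme without inhibitor for no effect and buffer without enzyme for full effect; nearly all actives have a fitted effect of over 40% in size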
Target sequence (P25779 123-467 limits assumed): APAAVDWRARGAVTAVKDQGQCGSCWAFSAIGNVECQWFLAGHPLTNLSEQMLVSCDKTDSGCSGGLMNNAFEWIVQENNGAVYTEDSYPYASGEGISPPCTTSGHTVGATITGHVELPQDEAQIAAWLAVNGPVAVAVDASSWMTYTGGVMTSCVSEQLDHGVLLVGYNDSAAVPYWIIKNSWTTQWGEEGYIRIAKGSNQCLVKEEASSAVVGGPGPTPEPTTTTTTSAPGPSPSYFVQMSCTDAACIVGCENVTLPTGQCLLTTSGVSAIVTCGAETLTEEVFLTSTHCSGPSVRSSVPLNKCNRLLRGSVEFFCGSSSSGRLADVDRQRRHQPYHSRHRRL
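Purified cruzain at 1.5 nM, pre-incubated 15 min with compound at room temperature in 100 mM sodium acetate pH 5.5, 5 mM DTT, 0.00005% Triton X-100. Reaction started with 2 uM Z-FR-AMC; AMC fluorescence increase over 60 s gives rate.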
Cruzain inh Det – cruzain (T. cruzi) inhibition with detergent | AID 1478 | P25779 | 0.43% of 200,000 active | purified cruzain, Z-FR-AMC fluorescence, 0.01% Triton | Potency, µM, inactives show max response, negative = inhibition, actives largely listed as inhibitors;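 note: plate controls were neutral wells for no effect and buffer without enzyme for full effect; nearly all actives have a fitted effect of over 40% in size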
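In this qHTS format, compounds are incubated with 1.5 nM cruzain for 15 min at room temperature before 2 uM Z-FR-AMC is added. Release of AMC is followed at 360/450 nm, and progress is taken as the 60 s fluorescence difference.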
Starred values were filed as active, the others as inactive; ? = inconclusive. This is a sample that favours compounds with a hit; in the whole collection about 2.4% have one here. Calls come from the whole dose curve; as a rule, active = well fitted curve in the direction sought with a large enough effect; inconclusive = small, poorly fitted or top-dose-only effect, or another doubt; inactive = no such curve, though single readings can be large; an effect the other way counts as inactive or inconclusive. Potency is the fitted concentration of half-maximal effect.

SMILES	Cruzain noTriton	Cruzain inh Det
CCOc1ccc2[nH]c(=O)c(CN(Cc3ccco3)Cc3nnnn3Cc3ccccc3)cc2c1	17%	-7%
COc1ccc(COc2cc(-c3cccc(OC)c3)nc3ccc(NC(C)=O)cc23)cc1	?	1%
CCC(=O)Nc1nnc(SCC(=O)N2c3ccccc3CC2C)s1 (stereo not given)	13µM*	3.5µM*
CN1/C(=C\C(=O)COC(=O)CNC(=O)c2ccccc2F)C(C)(C)c2ccccc21	20µM*	22µM*
COCc1nc2ccccc2n1CCCOc1ccccc1	-2%	-4%
Cc1ccc(OCc2nc(-c3ccc(C(=O)N4CCN(c5cccc(C(F)(F)F)c5)CC4)cc3)oc2C)cc1	9%	-1%
Cc1cccc2cc(C#N)c(SCC(=O)N3CC(=O)Nc4ccccc43)nc12	25µM*	-3%
CSc1nnc(NC(=O)c2cc(=O)c3cc(C)c(C)cc3o2)s1	26%	-2%
COc1cc(NC(=O)COC(=O)CNC(=O)c2ccc(C)cc2)c(C)cc1[N+](=O)[O-]	13µM*	13µM*
CC1=C(C(=O)Nc2cccnc2)C(c2cccc(Br)c2)n2nc(SCc3ccccc3)nc2N1 (stereo not given)	-3%	0%
COc1ccc(CCNC(=O)C2=C(C)C(=O)OC23CCCCC3)c(OC)c1	1%	0%
Cc1nnc(SCC2=C(C(=O)O)N3C(=O)[C@@H](NC(=O)Cn4cnnn4)[C@@H]3SC2)s1	-1%	2%
Cc1ccc([N+](=O)[O-])cc1NC(=O)c1ccc(-c2ccccc2)cc1	13µM*	3%
Cc1ccc(S(=O)(=O)NC2c3cccc4cccc(c34)C2Sc2nc(C)cc(C)n2)cc1 (stereo not given)	25µM*	-3%
c1ccc(C(c2cccc3c2ccc2ccccc23)[C@H](c2ccccc2)c2cccc3c2ccc2ccccc23)cc1 (stereo not given in full)	4µM*	2%
O=c1cc(CN2CCN(c3cccc(Cl)c3)CC2)c2cc(O)c(-c3ccccc3)cc2o1	7.9µM*	4%
CCN(CC)CCNC(=O)c1cc2c(=O)n(C)c3ccccc3c2n1C	1%	-17%
COc1ccccc1NC(=O)c1ccc(CN2C(=O)C(C)=C(c3ccc(C)c(C)c3)S2(=O)=O)cc1	32µM*	-4%
COc1ccc(S(=O)(=O)N2CCN(c3ccc(C)cc3C)CC2)cc1OC	?	-4%
COc1ccc(-c2nc(-c3ccccc3)c(-c3cccs3)[nH]2)cc1OC	25%	-2%
Cc1cccc(C)c1N1CC(c2nc3ccccc3n2CC(=O)OC(C)C)CC1=O (stereo not given)	2%	-2%
Cc1[nH]c2ccccc2c1/C=C/c1nc2ccccc2c(=O)n1-c1ccc([N+](=O)[O-])cc1	25µM*	1%
COc1ccc2c(c1)C1C=CCC1C(c1cc3c(cc1Br)OCO3)N2 (stereo not given)	25µM*	-4%
C=CCn1c(=O)n2ncnc2c2c3c(sc21)CCCC3	-10%	0%
CCOC(=O)c1c(C2COc3ccccc3O2)csc1NC(=O)c1ccccc1 (stereo not given)	25µM*	-13%
SMILES	Cruzain noTriton	Cruzain inh Det
COc1cccc(OCc2cc(C3Nc4ccccc4C(=O)N3Cc3ccco3)ccc2OC)c1 (stereo not given)	16µM*	-7%
COc1ccc(CNC(=O)c2ccc3c(c2)N(Cc2ccccc2F)C(=O)c2ccccc2S3(=O)=O)cc1	25µM*	-1%
COc1cc(NC(=O)COC(=O)CC(C)(C)C)c(C)cc1[N+](=O)[O-]	5%	-1%
COc1cc(NS(=O)(=O)c2cc(Br)cc3c2N(C(C)=O)C(C)C3)cc(OC)c1 (stereo not given)	-12%	-4%
CCNc1ccc(C(=O)OCC(=O)NCc2ccc(C)cc2)cc1[N+](=O)[O-]	2%	-4%
CCN(CCCNC(=O)CN1N=C(c2ccccc2)CCC1=O)c1cccc(C)c1	7%	-2%
CCOc1ccc(S(=O)(=O)Nc2ccc3c(c2)c2c(n3S(=O)(=O)c3ccc(OCC)cc3)CCCC2=O)cc1	7.9µM*	-1%
COc1ccc(/C=C/c2nc(-c3ccccc3O)n(-c3ccccc3)n2)cc1	-13%	-6%
O=c1c(-c2ccc(F)c(F)c2)nc2cncnc2n1C1CC1	-4%	-4%
Cc1ccc(Cl)cc1N1CCN(S(=O)(=O)c2cn(C)c(C)n2)CC1	0%	-1%
O=C(N/N=C/c1cc(Br)ccc1O)c1ccccc1Cl	-1%	-9%
CCOc1ccc(CNC(=O)c2ccc(NC(=O)N3CCSc4ncccc43)cc2)cc1	15%	-10%
O=C(CN1CCN(c2ccccc2)CC1)Nc1ccc2c(c1)CCC2	1%	-1%
CCc1ccccc1S(=O)(=O)Cc1ccc(C(=O)NCCc2ccc(C)cc2)o1	5%	-6%
CCOc1ccc(S(=O)(=O)c2c(C(=O)c3ccc(C)cc3)cnc3cc4c(cc23)OCCO4)cc1	6.3µM*	-5%
Cc1ccc(-n2nc(C)c(C3C(C#N)=C(N)Oc4c3c(=O)oc3ccccc43)c2Cl)cc1 (stereo not given)	20µM*	0%
Cc1nn(-c2ccccc2)c(N2CCCC2)c1/C=N/NC(=S)Nc1cc(C(F)(F)F)ccc1Cl	10µM*	-4%
COc1ccc(OC)c(NC(=O)c2cc(-c3cc(Cl)ccc3O)n[nH]2)c1	?	0%
CCCc1cc(=O)oc2c(CN3CCN(C)CC3)c(O)c(Cl)cc12	?	32µM*
CC(C)C=O	-3%	-3%
COc1cc(OC)cc(C(=O)Oc2ccc(/C=N/Nc3nc4ccccc4s3)cc2OC)c1	13µM*	-7%
Oc1ccc(Nc2nc(-c3cccs3)cs2)cc1	-27%	1%
Cc1cccc(CNc2nc(-c3ccoc3)nc3ccccc23)c1	?	-6%
O=C(Nc1ncccc1O)c1cccc(S(=O)(=O)N2CCc3ccccc32)c1	-6%	-3%
COc1ccccc1CNC(=O)CCCCn1c(=O)c2ccccc2n(Cc2c(C)cc(C)cc2C)c1=O	-12%	-2%
SMILES	Cruzain noTriton	Cruzain inh Det
COc1cccc(C2CC(=O)N3CN(C4CCCCC4)CSC3=C2C#N)c1 (stereo not given)	10%	28µM*
COc1cccc(N2CCN(C(=O)CCn3nc(C)c(S(=O)(=O)N4CCCC4)c3C)CC2)c1	?	0%
CC(=O)N1CCCc2cc(S(=O)(=O)NCc3ccc(N(C)C)cc3)ccc21	-11%	0%
COc1ccc(COc2cc(-c3cccc(OC)c3)nc3ccc(NC(=O)c4cccnc4)cc23)cc1	12%	0%
CC1CCC(N2CC(=O)N(C3CCCC3)C(c3ccc(Cl)cc3)C2=O)CC1 (stereo not given)	-13%	1%
Cc1cccc(-c2nc(SCCCOc3ccc(Cl)c(C)c3)n3[nH]c(=O)cc3n2)c1	-9%	3%
Cc1ccc(-c2nc3ccccc3[nH]2)cc1NC(=O)COc1ccc(Cl)cc1Cl	16%	-1%
C/C(=N\Nc1cccc2ccccc12)c1c(O)n(Cc2ccccc2)c(=O)[nH]c1=O	10µM*	-5%
CC1=C(C(=O)Nc2ccccc2C)C(c2cccs2)n2nc(SCc3ccccc3)nc2N1 (stereo not given)	25µM*	-1%
CCOc1cc(CNC(=O)Cn2ncn3c(cc4cc(F)ccc43)c2=O)cc(OCC)c1OCC	0%	0%
O=C(N/N=C/c1ccc2c(c1)OCO2)C1COc2ccccc2O1 (stereo not given)	-10%	-4%
Cc1cccc(C(=O)NNc2ncnc3c2cnn3-c2ccc(C)cc2C)c1	-8%	1%
Cc1cc(C)c(NC(=O)C[C@H](CC(=O)O)c2cccc3ccccc23)c(C(=O)N2CCC3(CCCC3)CC2)c1	?	-10%

Screens from PubChem BioAssay.
